The source made the active and inactive calls. The calls were made as follows, unless noted: active = hit-call score of the fitted dose curve at least 0.9, where 1 is the maximum; inactive = score below 0.9.
Key:
[1] = read-out: Paternally Expressed 10 (PEG10), PEG10 (gene 23089); test: LTEA_HepaRG_PEG10: Life Technologies and Expression Analysis (LTEA) Assay for Paternally Expressed 10 (PEG10) using HepaRG (AID 2283520); conditions: mRNA level, 48 h; actives raise or lower the signal
Method in brief: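 HepaRG, 48 h post-plating → serum-free induction medium → 48 h chemical exposure (duplicate, 8-pt, max 100 uM, half-log, 0.5% DMSO) → lysis in RLT → TaqMan qRT-PCR for PEG10, ACTB/GAPDH/POLR2A normalisation.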

[2] = read-out: Nuclear factor NF-kappa-B p105 subunit (Homo sapiens) (UniProt P19838); test: LTEA_HepaRG_NFKB1: Life Technologies and Expression Analysis (LTEA) Assay for Nuclear Factor Kappa B Subunit 1 (NFKB1) using HepaRG (AID 2283521); conditions: mRNA level, 48 h; actives raise or lower the signal
Method in brief: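 Differentiated human HepaRG cells in serum-free induction medium with 0.5% DMSO were exposed for 48 h to eight half-log concentrations, top 100 uM, in duplicate. NFKB1 mRNA measured by Fluidigm TaqMan qRT-PCR, normalised to ACTB, GAPDH and POLR2A; bidirectional fit versus DMSO.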

[3] = read-out: Phosphatase and tensin (PTEN), PTEN (gene 5728); test: LTEA_HepaRG_PTEN: Life Technologies and Expression Analysis (LTEA) Assay for Phosphatase and tensin (PTEN) using HepaRG (AID 2283523); conditions: mRNA level, 48 h; actives raise or lower the signal
Method in brief: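 Read-out is PTEN transcript level by multiplexed TaqMan qRT-PCR after 48 h chemical treatment of human HepaRG cultures in serum-free induction medium. Concentrations spanned 100 uM downward in half-log steps, 0.5% DMSO throughout; activity fitted in both directions against vehicle.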

[4] = read-out: solute carrier (SLC22A1), SLC22A1 (gene 6580); test: LTEA_HepaRG_SLC22A1: Life Technologies and Expression Analysis (LTEA) Assay for solute carrier (SLC22A1) using HepaRG (AID 2283524); conditions: mRNA level, 48 h; actives raise or lower the signal
Method in brief: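 HepaRG (human liver line), 48 h dosing in serum-free induction medium; 8 conc., half-log down from 100 uM, 0.5% DMSO vehicle, duplicates. Endpoint: SLC22A1 mRNA, qRT-PCR, housekeeping-normalized; gain/loss fit vs DMSO.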

[5] = read-out: Pyruvate Dehydrogenase Kinase 4 (PDK4), PDK4 (gene 5166); test: LTEA_HepaRG_PDK4: Life Technologies and Expression Analysis (LTEA) Assay for Pyruvate Dehydrogenase Kinase 4 (PDK4) using HepaRG (AID 2283525); conditions: mRNA level, 48 h; actives raise or lower the signal
Method in brief: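 In this multiplexed human HepaRG expression assay, cells are treated 48 h with test chemicals across an eight-point range starting at 100 uM. PDK4 mRNA changes, normalized to ACTB/GAPDH/POLR2A, are fitted in both directions relative to vehicle.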

[6] = read-out: NAD(P)H dehydrogenase [quinone] 1 (NQO1), NQO1 (gene 1728); test: LTEA_HepaRG_NQO1: Life Technologies and Expression Analysis (LTEA) Assay for NAD(P)H dehydrogenase [quinone] 1 (NQO1) using HepaRG (AID 2283526); conditions: mRNA level, 48 h; actives raise or lower the signal
Method in brief: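 HepaRG, 48 h post-plating → serum-free induction medium → test chemical 48 h (duplicate, 100 uM top, half-log x8, 0.5% DMSO) → RNA isolation → qRT-PCR, ACTB/GAPDH/POLR2A normalization; bidirectional curve fit vs DMSO baseline.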

[7] = read-out: Nuclear factor erythroid 2-related factor 2 (Homo sapiens) (UniProt Q16236); test: LTEA_HepaRG_NFE2L2: Life Technologies and Expression Analysis (LTEA) Assay for Nuclear factor erythroid 2-related factor 2 (NFE2L2) Transcription Factor using HepaRG (AID 2283527); conditions: mRNA level, 48 h; actives raise or lower the signal
Method in brief: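 Transcript level of NFE2L2 is the read-out, measured by microfluidic TaqMan qRT-PCR and normalized to three housekeeping genes. Human HepaRG cultures received test chemical for 48 h at up to 100 uM in half-log steps. Gain or loss of signal is fitted relative to 0.5% DMSO.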

[8] = read-out: succinate dehydrogenase complex iron sulfur subunit B (SDHB), SDHB (gene 6390); test: LTEA_HepaRG_SDHB: Life Technologies and Expression Analysis (LTEA) Assay for succinate dehydrogenase complex iron sulfur subunit B (SDHB) using HepaRG (AID 2283528); conditions: mRNA level, 48 h; actives raise or lower the signal
Method in brief: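 HepaRG cells (~100,000/well, plated 48 h) exposed in duplicate for 48 h in serum-free induction medium to 8-point half-log series from 100 uM in 0.5% DMSO; mRNA by qRT-PCR normalised to ACTB, GAPDH, POLR2A; bidirectional fit versus DMSO.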

[9] = read-out: Signal transducer and activator of transcription 3 (Homo sapiens) (UniProt P40763); test: LTEA_HepaRG_STAT3: Life Technologies and Expression Analysis (LTEA) Assay for Signal transducer and activator of transcription (STAT3) using HepaRG (AID 2283529); conditions: mRNA level, 48 h; actives raise or lower the signal
Method in brief: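 Read-out is STAT3 mRNA level by qRT-PCR, normalized to three housekeeping genes, in human HepaRG liver cells treated for 48 h. Concentrations ran from 100 uM downward in half-log steps; curves were fitted for gain or loss relative to 0.5% DMSO.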

[10] = read-out: solute carrier (SLCO1B1), SLCO1B1 (gene 10599); test: LTEA_HepaRG_SLCO1B1: Life Technologies and Expression Analysis (LTEA) Assay for solute carrier (SLCO1B1) using HepaRG (AID 2283530); conditions: mRNA level, 48 h; actives raise or lower the signal
Method in brief: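 SLCO1B1 transcript levels were quantified by TaqMan qRT-PCR using three housekeeping genes for normalization. This followed 48 h chemical exposure (100 uM top, half-log, 8 points, 0.5% DMSO) of HepaRG liver cells, with gain or loss fitted relative to DMSO.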

[11] = read-out: sulfotransferase 2A1 (SULT2A1), SULT2A1 (gene 6822); test: LTEA_HepaRG_SULT2A1: Life Technologies and Expression Analysis (LTEA) Assay for sulfotransferase 2A1 (SULT2A1) using HepaRG (AID 2283531); conditions: mRNA level, 48 h; actives raise or lower the signal
Method in brief: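 Expression change of SULT2A1, by qRT-PCR with three housekeeping-gene normalization, was scored bidirectionally versus DMSO. Cells: differentiated HepaRG, dosed in duplicate for 48 h across 8 points, highest 100 µM, half-log dilution, 0.5% DMSO.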

[12] = read-out: Transforming Growth Factor (TGFA), TGFA (gene 7039); test: LTEA_HepaRG_TGFA: Life Technologies and Expression Analysis (LTEA) Assay for Transforming Growth Factor (TGFA) using HepaRG (AID 2283532); conditions: mRNA level, 48 h; actives raise or lower the signal
Method in brief: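 HepaRG (human liver line), 48 h exposure, 8 conc. half-log down from 100 uM, 0.5% DMSO vehicle, duplicates; serum-free induction medium. TGFA mRNA by TaqMan qRT-PCR, ACTB/GAPDH/POLR2A normalization; gain/loss fit vs DMSO.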

[13] = read-out: Transforming Growth Factor (TGFB1), TGFB1 (gene 7040); test: LTEA_HepaRG_TGFB1: Life Technologies and Expression Analysis (LTEA) Assay for Transforming Growth Factor (TGFB1) Transporter using HepaRG (AID 2283533); conditions: mRNA level, 48 h; actives raise or lower the signal
Method in brief: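 TGFB1 transcript measured by qRT-PCR with normalisation to three housekeeping genes (ACTB, GAPDH, POLR2A); human HepaRG line treated in duplicate for 48 hr with an 8-point series topping at 100 uM, 0.5% DMSO vehicle, bidirectionally fitted.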

TIMP1, TIMP1 (gene 7076) = test: LTEA_HepaRG_TIMP1: Life Technologies and Expression Analysis (LTEA) Assay for TIMP1 using HepaRG (AID 2283534); conditions: mRNA level, 48 h; actives raise or lower the signal
Method in brief: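 Bidirectional change in TIMP1 transcript versus 0.5% DMSO, measured by TaqMan qRT-PCR with three housekeeping genes for normalization. HepaRG human liver cells dosed 48 h in duplicate, top concentration 100 uM with half-log dilutions.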

[14] = read-out: Tumor necrosis factor receptor 1 (TNFRSF1A), TNFRSF1A (gene 7132); test: LTEA_HepaRG_TNFRSF1A: Life Technologies and Expression Analysis (LTEA) Assay for Tumor necrosis factor receptor 1 (TNFRSF1A) using HepaRG (AID 2283535); conditions: mRNA level, 48 h; actives raise or lower the signal
Method in brief: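 mRNA measured by qRT-PCR (TaqMan, Fluidigm arrays) against ACTB/GAPDH/POLR2A housekeepers after 48 h chemical exposure of HepaRG cells. Top concentration 100 uM, half-log 8-point series, duplicates; vehicle 0.5% DMSO, both fit directions.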

[15] = read-out: Thyroid Hormone Responsive (THRSP), THRSP (gene 7069); test: LTEA_HepaRG_THRSP: Life Technologies and Expression Analysis (LTEA) Assay for Thyroid Hormone Responsive (THRSP) using HepaRG (AID 2283536); conditions: mRNA level, 48 h; actives raise or lower the signal
Method in brief: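 mRNA induction or loss relative to 0.5% DMSO vehicle was fitted bidirectionally across an eight-point curve whose highest exposure was 100 uM. Human HepaRG liver cells received chemicals in duplicate over 48 h before RNA extraction.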

[16] = read-out: UDP glucuronosyltransferase (UGT1A1), UGT1A1 (gene 54658); test: LTEA_HepaRG_UGT1A1: Life Technologies and Expression Analysis (LTEA) Assay for UDP glucuronosyltransferase (UGT1A1) using HepaRG (AID 2283538); conditions: mRNA level, 48 h; actives raise or lower the signal
Method in brief: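 Readout is UGT1A1 transcript level by qRT-PCR, normalized to three housekeeping genes, after 48 h chemical treatment of HepaRG cells. Concentrations ran from 100 uM down in half-log steps with 0.5% DMSO, and gain or loss relative to DMSO was fitted.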

[17] = read-out: UDP glucuronosyltransferase (UGT1A6), UGT1A6 (gene 54578); test: LTEA_HepaRG_UGT1A6: Life Technologies and Expression Analysis (LTEA) Assay for UDP glucuronosyltransferase (UGT1A6) using HepaRG (AID 2283539); conditions: mRNA level, 48 h; actives raise or lower the signal
Method in brief: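 Expression was quantified by TaqMan qRT-PCR on Fluidigm arrays with ACTB/GAPDH/POLR2A normalization and bidirectional fitting against 0.5% DMSO. HepaRG cells (~100,000/well) were treated in duplicate for 48 h at eight half-log concentrations up to 100 uM in serum-free induction medium.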

[18] = LTEA_HepaRG_LDH_cytotoxicity: Cytotoxicity Assessment in the Life Technologies and Expression Analysis (LTEA) Assay (AID 2283563; active = hit-call score of the fitted dose curve at least 0.9, where 1 is the maximum;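 as to AC50: LDH activity released into spent culture medium as a marker of cell death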)
Method in brief: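 LDH release into culture medium read after 48 h chemical treatment of HepaRG cells. Duplicate wells, eight-point half-log series topping at 100 uM, 0.5% DMSO vehicle and baseline.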

[19] = read-out: Cellular tumor antigen p53 (Homo sapiens) (UniProt P04637); test: LTEA_HepaRG_TP53: Life Technologies and Expression Analysis (LTEA) Assay for Tumor Protein P53 (TP53) using HepaRG (AID 2283537); conditions: mRNA level, 48 h; actives raise or lower the signal
Method in brief: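 Differentiated HepaRG cells in serum-free induction medium exposed 48 h in duplicate to 8 half-log concentrations, top 100 uM, 0.5% DMSO. TP53 mRNA by TaqMan qRT-PCR (Fluidigm), normalized to ACTB, GAPDH, POLR2A; fitted bidirectionally versus DMSO.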

Measured: AC50

Sequence of Nuclear factor NF-kappa-B p105 subunit (Homo sapiens) (P19838 whole entry, looked up): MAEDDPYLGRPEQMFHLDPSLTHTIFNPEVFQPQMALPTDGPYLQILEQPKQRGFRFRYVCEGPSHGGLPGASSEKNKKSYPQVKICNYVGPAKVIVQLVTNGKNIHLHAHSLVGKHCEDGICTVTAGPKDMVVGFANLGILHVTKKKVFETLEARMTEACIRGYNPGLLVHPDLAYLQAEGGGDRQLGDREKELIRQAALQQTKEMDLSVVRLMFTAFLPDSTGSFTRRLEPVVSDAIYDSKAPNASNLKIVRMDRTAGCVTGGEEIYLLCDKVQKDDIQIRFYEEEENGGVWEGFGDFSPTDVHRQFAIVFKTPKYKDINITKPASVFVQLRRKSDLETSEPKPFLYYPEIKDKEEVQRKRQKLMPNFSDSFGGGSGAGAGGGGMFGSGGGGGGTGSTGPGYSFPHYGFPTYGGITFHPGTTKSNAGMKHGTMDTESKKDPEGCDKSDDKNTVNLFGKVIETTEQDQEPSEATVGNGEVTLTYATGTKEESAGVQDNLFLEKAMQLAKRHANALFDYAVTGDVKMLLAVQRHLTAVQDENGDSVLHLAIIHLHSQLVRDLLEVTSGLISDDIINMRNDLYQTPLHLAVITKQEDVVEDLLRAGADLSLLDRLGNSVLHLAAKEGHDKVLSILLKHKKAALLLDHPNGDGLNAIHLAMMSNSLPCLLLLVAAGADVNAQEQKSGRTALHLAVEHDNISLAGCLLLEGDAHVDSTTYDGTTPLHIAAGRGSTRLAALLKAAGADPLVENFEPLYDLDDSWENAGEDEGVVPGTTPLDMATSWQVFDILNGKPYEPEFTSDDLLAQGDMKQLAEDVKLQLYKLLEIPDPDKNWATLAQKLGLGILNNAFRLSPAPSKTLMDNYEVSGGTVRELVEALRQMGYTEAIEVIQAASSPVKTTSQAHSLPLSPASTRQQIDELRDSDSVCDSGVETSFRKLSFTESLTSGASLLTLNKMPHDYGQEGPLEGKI
Sequence of Signal transducer and activator of transcription 3 (Homo sapiens) (P40763 whole entry, looked up): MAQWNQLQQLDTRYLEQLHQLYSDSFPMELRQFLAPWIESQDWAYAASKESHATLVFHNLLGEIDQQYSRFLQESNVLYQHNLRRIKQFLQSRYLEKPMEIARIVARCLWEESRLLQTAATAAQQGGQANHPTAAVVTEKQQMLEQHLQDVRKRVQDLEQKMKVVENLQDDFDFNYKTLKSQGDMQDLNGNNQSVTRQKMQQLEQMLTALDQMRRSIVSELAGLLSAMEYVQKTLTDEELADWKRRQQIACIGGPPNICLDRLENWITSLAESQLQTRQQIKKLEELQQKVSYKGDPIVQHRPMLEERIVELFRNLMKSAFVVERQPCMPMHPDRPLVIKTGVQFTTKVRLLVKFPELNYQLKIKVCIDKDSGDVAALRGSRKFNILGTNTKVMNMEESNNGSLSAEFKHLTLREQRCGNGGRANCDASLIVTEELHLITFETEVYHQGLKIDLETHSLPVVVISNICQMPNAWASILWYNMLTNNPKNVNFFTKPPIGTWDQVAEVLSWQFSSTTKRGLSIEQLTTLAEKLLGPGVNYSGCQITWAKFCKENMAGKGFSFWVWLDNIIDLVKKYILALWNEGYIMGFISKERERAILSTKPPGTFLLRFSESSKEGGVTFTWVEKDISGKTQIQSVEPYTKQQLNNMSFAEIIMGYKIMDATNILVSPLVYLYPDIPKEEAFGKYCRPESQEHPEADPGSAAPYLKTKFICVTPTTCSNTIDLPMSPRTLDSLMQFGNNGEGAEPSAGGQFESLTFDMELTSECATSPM
Sequence of Nuclear factor erythroid 2-related factor 2 (Homo sapiens) (Q16236 whole entry, looked up): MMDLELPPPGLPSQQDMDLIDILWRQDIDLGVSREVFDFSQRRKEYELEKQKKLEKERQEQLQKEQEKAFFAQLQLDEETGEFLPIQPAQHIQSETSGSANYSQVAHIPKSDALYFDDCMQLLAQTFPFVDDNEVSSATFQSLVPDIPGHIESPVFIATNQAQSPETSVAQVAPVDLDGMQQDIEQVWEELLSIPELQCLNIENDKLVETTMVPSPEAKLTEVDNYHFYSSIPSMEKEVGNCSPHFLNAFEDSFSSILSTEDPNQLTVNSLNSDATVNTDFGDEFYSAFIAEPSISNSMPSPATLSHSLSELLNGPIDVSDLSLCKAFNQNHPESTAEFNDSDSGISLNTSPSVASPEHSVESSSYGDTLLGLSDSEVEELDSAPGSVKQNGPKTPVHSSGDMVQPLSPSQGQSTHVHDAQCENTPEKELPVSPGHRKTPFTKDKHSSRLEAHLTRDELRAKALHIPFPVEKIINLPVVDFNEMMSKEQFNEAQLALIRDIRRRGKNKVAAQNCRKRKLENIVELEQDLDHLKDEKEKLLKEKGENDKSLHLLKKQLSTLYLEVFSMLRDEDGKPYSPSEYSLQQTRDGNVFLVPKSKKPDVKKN
Sequence of Cellular tumor antigen p53 (Homo sapiens) (P04637 whole entry, looked up): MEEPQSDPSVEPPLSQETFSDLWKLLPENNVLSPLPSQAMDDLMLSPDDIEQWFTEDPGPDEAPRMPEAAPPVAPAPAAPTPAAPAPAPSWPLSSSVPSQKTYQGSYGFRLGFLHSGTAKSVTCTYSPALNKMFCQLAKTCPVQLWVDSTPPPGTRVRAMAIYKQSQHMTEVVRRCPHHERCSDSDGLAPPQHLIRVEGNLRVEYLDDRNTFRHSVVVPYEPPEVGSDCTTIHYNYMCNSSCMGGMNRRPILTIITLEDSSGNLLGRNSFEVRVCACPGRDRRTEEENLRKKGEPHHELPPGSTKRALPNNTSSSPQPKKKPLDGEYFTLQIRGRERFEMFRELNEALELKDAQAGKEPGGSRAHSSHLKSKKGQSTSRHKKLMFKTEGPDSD

CC(C)(C)c1ccccc1O
active: [16] 4.14 µM
not listed: [19]
inactive: all other assays above

Oc1c(Cl)cc(Cl)cc1Cl
active: [19] 50 µM
not listed: [2] | [7] | [18]
inactive: all other assays above

CC(C)O.CC(C)O.OCCN(CCO)CCO.OCCN(CCO)CCO.[Ti]
not listed: [18] | [19]
inactive: all other assays above

OCCN(CCO)CCO
not listed: [19]
inactive: all other assays above

CN(C)C(=S)S
not listed: [2] | [19]
inactive: all other assays above

Clc1cccc(Cl)c1
not listed: [19]
inactive: all other assays above

N#Cc1cccnc1
not listed: [2] | [19]
inactive: all other assays above

Clc1cccc(Cl)c1Cl
not listed: [19]
inactive: all other assays above

COc1ccccc1N
not listed: [2] | [19]
inactive: all other assays above

Cc1cc(C)cc(C)c1
not listed: [19]
inactive: all other assays above

CCCCCCCCCCCCc1cccc(S(=O)(=O)O)c1
active: [7] 45 µM | [12] 45 µM | [13] 45 µM | [15] 66.9 µM | [16] 22.9 µM
not listed: [19]
inactive: all other assays above

O=C(O)C1(c2ccc3c(c2)OC[C@H](Cc2ccc(-c4ccccc4)cc2)[C@H]3O)CCCC1
active: [1] 50 µM | [2] 76 µM | [3] 91.5 µM | [5] 11.4 µM | [8] 81.6 µM | [13] 77.5 µM | TIMP1, TIMP1 (gene 7076) 78.8 µM | [18] 77.6 µM
not listed: [19]
inactive: all other assays above

Oc1cc(Cl)c(Cl)cc1Cl
active: [18] 84.8 µM
not listed: [19]
inactive: all other assays above

O=C(N[C@H]1CN2CCC1CC2)c1ccc2c(c1)OCCO2
not listed: [2] | [19]
inactive: all other assays above

From PubChem BioAssay (EPA / NIEHS)
